Among all 340,000 compounds or so, about 2,100 (0.62%) were called active.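 How the source made its calls: active means first-screen hits whose inhibition reached a set limit at any dose in the follow-up dose series; inconclusive means inhibition above the set first-screen limit but never retested; inactive means the rest.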 Not all results are given here. Entries with a potency or affinity are not part of this list.
target: Rac GTPase-activating protein 1 (Homo sapiens) (UniProt Q9H0H5); assay: blockers of MgcRacGAP-driven Rac1 GTP hydrolysis – biochemical, ADP Hunter fluorescence, primary and confirmatory, confirmation (AID 624330); conditions: MgcRacGAP-stimulated Rac1 GTP hydrolysis, at 30 µM, stronger effect = higher value, GST-tagged Rac1 F28L mutant substrate;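 further: fluorescence reports GDP produced by GAP-driven GTP hydrolysis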
Sequence (Q9H0H5 whole entry, looked up): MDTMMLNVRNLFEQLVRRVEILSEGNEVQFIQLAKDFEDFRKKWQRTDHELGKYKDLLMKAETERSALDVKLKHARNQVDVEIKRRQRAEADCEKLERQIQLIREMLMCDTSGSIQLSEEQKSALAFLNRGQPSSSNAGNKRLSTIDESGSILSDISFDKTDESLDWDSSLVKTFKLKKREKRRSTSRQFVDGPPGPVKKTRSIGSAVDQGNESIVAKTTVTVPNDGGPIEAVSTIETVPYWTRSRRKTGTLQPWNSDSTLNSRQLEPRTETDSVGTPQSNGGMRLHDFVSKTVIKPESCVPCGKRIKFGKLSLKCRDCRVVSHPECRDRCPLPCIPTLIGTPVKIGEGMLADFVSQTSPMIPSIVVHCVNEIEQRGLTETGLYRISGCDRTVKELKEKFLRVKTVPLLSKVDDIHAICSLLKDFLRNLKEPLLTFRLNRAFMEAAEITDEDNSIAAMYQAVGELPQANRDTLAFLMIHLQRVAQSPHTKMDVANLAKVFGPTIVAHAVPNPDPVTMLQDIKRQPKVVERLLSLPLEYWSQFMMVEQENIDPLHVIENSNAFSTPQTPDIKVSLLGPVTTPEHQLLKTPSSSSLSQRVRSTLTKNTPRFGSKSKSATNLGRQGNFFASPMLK

inhibition, inactive:
Cc1ccc(NS(=O)(=O)c2cc(N)ccc2Cl)c(C)c1 11.7%
CNS(=O)(=O)c1cc(N)ccc1C 5.24%
Cc1cc(C)cc(NC(=S)N2CCCC2)c1 4.82%
Clc1ccc(NNc2ccnc3cc(Cl)ccc23)cc1 6.46%
Clc1ccc2c(N/N=C/c3ccc(Br)cc3)ccnc2c1 7.12%
CC(=O)c1ccc(N2CCN(c3ccnc4cc(Cl)ccc34)CC2)cc1 1.01%
C/C(=N/Nc1ccnc2cc(Cl)ccc12)c1ccc(O)cc1 18.6%
C/C(=N/Nc1ccnc2cc(Cl)ccc12)c1ccc(N)cc1 18.6%
Oc1ccc(/C=N/Nc2ccnc3cc(Cl)ccc23)c(O)c1O 15.3%
CCOc1ccc(Nc2ccnc3cc(Cl)ccc23)cc1 6.93%
COc1ccc(N2CCN(c3ccnc4cc(Cl)ccc34)CC2)cc1 13.2%
CN(C)CCNC(=O)NC(=O)c1ccc(Cl)cc1 7.5%
CCOCCCNC(=S)Nc1ccc2nc3n(c(=O)c2c1)CCCCC3 -1.06%
CC(C)C(=O)N1CCN(CCN2C(=O)c3cccc4cccc(c34)C2=O)CC1 12.5%
COC(=O)c1c(C)[nH]c(C(=O)C(C)OC(=O)c2ccco2)c1C (centres undefined) 5.7%
Cc1ccc(N(C(C)C(=O)Nc2ccccc2C(=O)N2CCOCC2)S(C)(=O)=O)cc1C (centres undefined) 10.3%
O=C1c2ccccc2C(=O)c2[nH]c(=O)[nH]c21 8.15%
COCCNC(=S)NNc1ccc(Cl)c(C(=O)O)c1 7.21%
CCOC(=O)c1c(N2C(=O)Nc3ccccc3N2O)sc2c1CCCCC2 14.2%
CC1(C(=O)O)CCC(C(N)=O)C1(C)C (centres undefined) 5.23%
O=C(O)C1OC2OC3(CCCCC3)OC2C2OC3(CCCCC3)OC12 (centres undefined) -5.5%
CC(=O)Nc1ccc(NC(=O)C(=O)c2cn(CC(=O)N3CCCC3)c3ccccc23)cc1 4.85%
Cc1cc(C)n2ncc(C(=O)NCc3ccccc3)c2n1 0.67%
COc1ccc(/C=N/NC(=S)Nc2cccc(C(=O)O)c2)cc1OC -9.15%
CN(C)S(=O)(=O)c1cccc(NC(=S)N/N=C/c2cccc(O)c2)c1 2.96%
COc1cc(/C=N/NC(=S)Nc2cccc(C(=O)O)c2)cc(OC)c1OC 7.41%
COc1cc(/C=N/NC(=S)Nc2cccc(S(=O)(=O)N(C)C)c2)cc(OC)c1O -1.97%
CCOC(=O)N1CCN(c2c(N3CCN(c4ccccc4OC)CC3)c(=O)c2=O)CC1 8.07%
O=C(COC(=O)c1ccc(Cl)c(S(=O)(=O)N2CCCCC2)c1)NCc1ccco1 5.55%
CCC(C)NS(=O)(=O)c1ccc(OCC(=O)Nc2ccc(F)cc2F)cc1 (centres undefined) 4.64%
CCCOc1ccc(/C(O)=C2/C(=O)C(=O)N(CCCn3ccnc3)C2c2ccco2)cc1 (centres undefined) 7.22%
COc1ccc(NC(=O)CN(c2cc(C)cc(C)c2)S(=O)(=O)c2c(C)n[nH]c2C)cc1 6.02%
C=CCc1ccc(OCCCCN2CC(C)OC(C)C2)c(OC)c1 (centres undefined) 16.2%
C=CCc1cc(Cl)ccc1OCCN1CC(C)OC(C)C1 (centres undefined) 26.3%
CC(=O)C1=C(O)C(=O)N(c2ccc(F)cc2)C1c1ccc(C)cc1 (centres undefined) 9.06%
COc1ccc(Br)cc1CN1CCSCC1 19.9%
COc1ccc(Br)cc1CN1CCCCCCC1 11.8%
c1ccc(CN2CCN(Cc3c[nH]c4ccccc34)CC2)cc1 8.7%
COc1ccc(S(=O)(=O)N2CCN(Cc3c[nH]c4ccccc34)CC2)cc1 -10.1%
COc1ccc(Br)cc1CN1CCN(S(=O)(=O)Cc2ccccc2)CC1 19.2%
COc1ccc(C(=O)C2CCCN(Cc3c[nH]c4ccccc34)C2)c(OC)c1 (centres undefined) -5.48%
COc1ccc(Br)cc1CN1CCCCCC1 25.6%
COc1ccc(CN2CCN(Cc3c[nH]c4ccccc34)CC2)cc1 30.3%
CCOc1ccc(NC(=O)Nc2c(C)n(C)n(-c3ccccc3)c2=O)cc1 0.15%
O=C(NCc1ccc(F)cc1)C1CCCN(S(=O)(=O)c2ccc(Br)s2)C1 (centres undefined) 5.11%
COc1ccccc1NC(=O)C1=C(C)Nc2nc(-c3cccs3)nn2C1c1cccc(O)c1 (centres undefined) 3.45%
Cc1c(C(=O)OCC(=O)Nc2c(C)n(C)n(-c3ccccc3)c2=O)cccc1[N+](=O)[O-] -3.37%
COc1ccc(C(=O)N/C(=C\c2cc(OC)c(OC)cc2[N+](=O)[O-])C(=O)NCC(=O)O)cc1 5.33%
CN(C)CCNC(=O)c1cccc2nc3cccc(F)c3nc12 14%
COc1ccc(-c2nc3c(C(=O)NCCN(C)C)cccc3c3ccccc23)cc1 28.1%
CCN(CC)S(=O)(=O)c1cccc(C(=O)N/N=C/c2cc(OC)c(O)c(OC)c2)c1 13.8%
O=C(NN=Cc1ccc(F)cc1)c1cccc(S(=O)(=O)N2CCCC2)c1 6.35%
CCOc1ccccc1/C=N/NC(=O)c1cccc(S(=O)(=O)N2CCOCC2)c1 5.13%
O=C(/C=C/c1ccc(N2CCCCC2)c([N+](=O)[O-])c1)c1ccc(S(=O)(=O)N2CCCC2)cc1 6.38%
CCN(CC)S(=O)(=O)c1cccc(C(=O)N/N=C/c2cccc(O)c2O)c1 15%
O=C(N/N=C/c1ccc(F)c(F)c1)c1cccc(S(=O)(=O)N2CCCCC2)c1 0.51%
O=C(O)c1ccc(S(=O)(=O)N2CCCCCCC2)cc1 13.8%
CCOc1cc(/C=N/NC(=O)c2cccc(S(=O)(=O)N3CCCC3)c2)ccc1OCC(=O)N(C)C 5.83%
COc1cc2c(cc1OC)C(c1ccccc1)N(C(=O)C(C)(C)C)CC2 (centres undefined) 5.24%
COc1cc(/C=N/NC(=O)c2cccc(S(=O)(=O)N3CCCCC3)c2)cc(Br)c1O 18.1%
COc1cc(/C=N/NC(=O)c2cccc(S(=O)(=O)N3CCCC3)c2)cc(OC)c1O 15.2%
O=C(COC(=O)C1CC1)NCCc1ccccc1 -3.28%
COCCCN1C(=O)C(CC(=O)NCc2ccco2)CC(C(=O)N(C)C)=C1C (centres undefined) 14.3%
CCOc1ccc(NS(=O)(=O)c2ccc(N)cc2)cc1 1.38%
CCOc1ccc(NC(N)=O)cc1 2.99%
CCc1ccc(N2CN(Cc3cccnc3)CNC2=S)cc1 4.47%
COc1ccc(C2C(C(=O)Nc3cccc(C)n3)c3ccccc3C(=O)N2C)cc1 (centres undefined) 5.99%
O=C(c1cccc(F)c1)N1CCN(Cc2ccco2)CC1 24.7%
COc1ccc(Br)cc1CN1CCN(C(=O)c2cccc(F)c2)CC1 26.9%
O=C(c1cccnc1)N1CCN(Cc2cccc(F)c2)CC1 23.3%
O=C(c1cccnc1)N1CCN(Cc2ccc3ccccc3c2)CC1 22.8%
O=C(CCn1nc(-c2ccc(Cl)cc2)ccc1=O)N1CCN(c2ccccc2)CC1 11.2%
Cc1sc(NC(=O)CCC(=O)O)c(C#N)c1C 4.82%
CCCCNc1c(-c2ccc(-c3ccc(OC)cc3)c(OC)c2)nc2ccccn12 0.86%
CCc1nc2ccccc2c(C(=O)O)c1C 1.89%
CCOc1ccc(CC2S/C(=N/N=C/c3ccco3)NC2=O)cc1 (centres undefined) -0.79%
CN(C(=O)c1ccc(NC(=O)Cc2ccc(NC(=O)C3CCN(C(=O)C4CCCC4)CC3)cc2)cc1)C1CC1 4.41%
CCC(C)NC(=O)CNC(=S)N(CCCN1CCOCC1)Cc1cccs1 (centres undefined) -3.85%
Cc1ccc2c(c1)N(C(=O)CCC(=O)N1CCC(C(N)=O)CC1)CCO2 -0.21%
Cc1cc(N2CCCC2)ccc1NC(=O)CN1C(=O)NC(C)(c2ccccc2)C1=O (centres undefined) 22.9%
Cc1cc(Cl)ccc1NC(=O)CN1C(=O)NC2(CCCC2)C1=O 7.39%
CCC1(c2ccccc2)NC(=O)N(CC(=O)Nc2ccccc2N2CCCC2)C1=O (centres undefined) 2.64%
O=C(CN1C(=O)NC2(CCCCC2)C1=O)Nc1ccc(N2CCCCC2)cc1 -8.69%
Cc1ccc(C)c(NS(=O)(=O)c2cc3c4c(c2)CC(=O)N4CCC3)c1 12.2%
COc1cc(C2OCC3C(c4cc(OC)c(OC)c(OC)c4)OCC23)cc(OC)c1OC (centres undefined) 3.17%
COc1cc(C2N(C)C(=O)c3ccccc3N2C)ccc1O (centres undefined) 9.29%
Cc1ccc(C2C(=O)c3ccccc3C2=O)cc1 5.72%
O=C1c2ccccc2C(=O)C1c1ccc(Br)cc1 9.65%
COc1ccc(C2C(=O)c3ccccc3C2=O)cc1OC 8.73%
COc1cc([C@@H]2OC[C@@H]3[C@H]2CO[C@@H]3c2ccc3c(c2)OCO3)ccc1O 15.6%
O=C(NNc1nc2c(F)cccc2s1)c1ccccc1 3.05%
CC(=O)NC(CC(=O)NCCc1ccccc1)c1ccccc1 (centres undefined) 5.84%
COc1cc(/C=C/C(=O)O)cc(S(=O)(=O)N(CC(C)C)CC(C)C)c1OC 3.78%
Cc1cc(OC(C)C(=O)NCCCN2CCOCC2)c2c(C)cc(=O)oc2c1 (centres undefined) 5.41%

Reference: PubChem BioAssay AID624330 (Southern Research Specialized Biocontainment Screening …, 2012)
